Data reported in PubChem BioAssay (NCI).
About 83,000 compounds went through this panel and 20% of them were active in at least one assay; those are over-represented in the sample as a whole.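 Single-dose data. Exposure time 48 hours. Values below 10 considered active.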 Unmarked numbers belong to inactive results. The source made the active and inactive calls.

tested on: SF-539 CNS; test: NCI-60 one-dose screen, 48 h (100 = growth as untreated, 0 = no growth, -100 = all killed); details: 10 µM unless noted

| Compound | growth |
| --- | --- |
| Cc1nn(-c2ccccc2)c(Cl)c1/C=C/C(=O)c1ccc(F)cc1 | 89.9% |
| COc1cc2oc(-c3cccc(C(=O)Nc4ccc(Br)cc4)c3)cc(=O)c2c(OC)c1OC | 65% |
| CC1=C(C(=O)/C=C/c2c[nH]c3ccccc23)C(c2ccccc2)NC(=S)N1 (stereo not drawn) | 98.2% |
| CCCCCN1C=C/C(=C\C(=O)N(C)c2ccc(Oc3ccccc3)cc2)c2ccccc21 | 92.8% |
| Cn1cc(-c2nc(-c3c[nH]c4c(Cl)nccc34)cs2)c2cc(Br)ccc21 | 82.5% |
| COc1ccc(/C=C2\Oc3cc(OCCCN4CCCCC4)ccc3C2=O)cc1OC | 91.5% |
| Cc1cc2nc3c4cc(C=O)ccc4n(CCN(C)C)c3nc2cc1C | 21% |
| S=c1cc(S)c2cc(Br)ccc2[nH]1 | 97.7% |
| O=C(/C(=C\c1ccc([N+](=O)[O-])cc1)S(=O)Cc1ccc(Cl)cc1)c1ccc(Cl)cc1 (stereo not drawn) | 99.1% |
| COc1cc(CC(=O)c2ccc(O)c(OC)c2)ccc1O | 103% |
| O=C(NCCc1ccccc1)Nc1ccc2cc3ccc(NC(=O)NCCc4ccccc4)cc3nc2c1 | -61.7% (active) |
| C=C(C)[C@@H]1CC[C@]2(C(=O)N3CCN(C)CC3)CC[C@]3(C)[C@H](CC[C@@H]4[C@@]5(C)C/C(=C/c6cccnc6)C(=O)C(C)(C)[C@@H]5CC[C@]43C)[C@@H]12 | 74.5% |
| COc1cc2nc(-c3ccc(Cl)cc3)cc(OCCCN3CCC(O)CC3)c2cc1OC | 54.3% |
| O=S(=O)(NCCNc1nccc(-c2c(-c3cccc(O)c3)nc3occn23)n1)c1ccccc1 | 105% |
| NC(=NCCCOc1ccc(F)cc1)Nc1ccc(Cl)cc1 | 59.7% |
| C#Cc1cccc(NC(=O)c2cccc(NC(=O)CCl)c2)c1 | -97.1% [8.25 µM] (active) |
| CCN1Cc2nc3sc(C)c(C)c3c(=O)n2C=C1C | 70% |
| O=C1Nc2cc(-c3cccc([N+](=O)[O-])c3)ccc2/C1=C/c1ccc[nH]1 | 93.5% |
| C[C@H]1[C@H](C)CC[C@]2(C(=O)NCC#CCN3CCN(C)CC3)CC[C@]3(C)C(=CC[C@@H]4[C@@]5(C)Cc6c([nH]c7ccccc67)C(C)(C)[C@@H]5CC[C@]43C)[C@H]12 | 84.8% |

| Compound | growth |
| --- | --- |
| COc1cc(/C=C/c2cc(O)c(C(C)=O)c(O)c2)cc2c1O[C@]1(C)CC[C@@H](O)C(C)(C)[C@H]1C2 | 9.14% (active) |
| N#CC1=C(N)Oc2c(cnn2-c2ccc([N+](=O)[O-])cc2[N+](=O)[O-])C1c1ccccc1 (stereo not drawn) | 98.2% |
| COc1ccc(C(=O)c2cc(C)c(OC)c(C)c2)c(OC)c1N(C(=O)CCl)C(=O)CCl | -21.1% (active) |
| CCC(=O)Oc1ccc(/C(=C(\C)c2ccccc2)c2ccc(OCCN3CCCCC3)cc2)cc1 | 62.2% |
| Cc1ccc(NC(=O)c2cc(-c3nc4ccccc4s3)c(=O)n(NS(=O)(=O)c3ccc(Cl)cc3)c2N)cc1 | 97.2% |
| O=C1Nc2ccc(F)cc2/C1=C\c1c(-c2ccccc2)nc2ccccn12 | 73.3% |
| O=C(NO)c1ccc(-n2nc(-c3ccccc3)c3ccccc32)cc1 | 49.3% |
| O=C1Nc2ccccc2/C1=C\c1c(-c2ccc(F)cc2)nc2ccccn12 | 78% |
| Oc1cccc(CCc2ccc(Oc3cc(CCc4cccc(O)c4)cc(O)c3O)cc2)c1 | 73.9% |
| CCCCCCCC(=O)OCC/C=C/C1OC1C1OC(=O)/C=C\C=C\C(=O)N(C(C)=O)C(=O)/C=C(/C)CCC2OC2C1OC(=O)NC(C)=O (stereo not drawn) | 25.9% |
| Cc1ccc(NS(=O)(=O)c2ccc(-c3cnc(C4CC4)o3)cc2)cc1C(F)(F)F | 65.5% |
| CNC(=O)c1cncc(Cn2nc(C)c(NC(=O)c3ccc(COc4ccc(C(F)(F)F)cc4C)cc3)c2C)c1 | 80.7% |
| Cc1cc(C)c(S(=O)(=O)Oc2ccccc2[N+](=O)[O-])c(C)c1 | -8.46% (active) |
| C=C1C(=O)O[C@H]2[C@H]1CC/C(CNC(=O)C(C)c1ccc(CC(C)C)cc1)=C\CC[C@@]1(C)O[C@@H]21 (stereo partly drawn) | -74.8% (active) |
| NC(=S)N1N=C(c2ccccc2)CC1c1cn(-c2ccccc2)nc1-c1ccc(OCc2ccccc2)cc1 (stereo not drawn) | 102% |
| CN1CCN(C(=O)[C@]23CCC(C)(C)C[C@H]2C2=CC[C@@H]4[C@@]5(C)C/C(=C/c6cccnc6)C(=O)C(C)(C)[C@@H]5CC[C@@]4(C)[C@]2(C)CC3)CC1 | 80% |
| O=C1Nc2cc(-c3cccc(O)c3)ccc2/C1=C/c1ccc[nH]1 | -48.7% (active) |
| COc1ccc(/C=C/c2nc(Nc3ccc(S(=O)(=O)NC(C)=O)cc3)c3ccccc3n2)cc1 | 97.3% |
| CCNC(=O)Oc1ccc(/C(=C(\C)c2ccccc2)c2ccc(OCCN3CCCCC3)cc2)cc1 | 24.3% |
